Measurements: PubChem BioAssay AID485364 (National Center for Advancing Translational Sciences (NCATS), 2010)
The campaign covered roughly 360,000 compounds. About 11,000 (3.1%) were called active. Another 4% or so got no clear call; they are omitted. Calls follow the shape of the dose curve; as a rule, active = well fitted inhibition curve with a large enough effect; inconclusive = small, poorly fitted or top-dose-only effect; inactive = no such curve, though single readings can be large or run the other way. This excerpt belongs to a sample that is enriched for actives.

What follows are compounds tested against Schistosoma mansoni thioredoxin glutathione reductase (TGR) (UniProt Q962Y6) (assay: qHTS Assay for the Inhibitors of Schistosoma Mansoni Peroxiredoxins). Conditions: purified TGR, DTNB reduction, TNB absorbance 405 nm; series mostly up to 114 µM; activity change, negative = inhibition: at the top concentration.
Outline: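 Kinetic colorimetric format: TGR-catalysed, NADPH-driven DTNB reduction monitored via TNB absorbance. Enzyme dispensed at 20 nM; compound exposure 15 min at room temperature before reaction start.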
% is scaled to controls: 0 for no effect and ±100 for the full control effect; potency is read from the fitted curve at half-maximal effect.
Also: nearly all actives have a fitted effect of over 60% in size.

Compound	activity change, negative = inhibition	Potency
Fc1cccc(Cl)c1CSc1ccc(-c2ccco2)nn1	–	17.8 µM (active)
N#CC1=C(N)Oc2c(ccc3cccnc23)C1c1ccncc1 (stereo not drawn)	-14.3% (inactive)	–
Cc1ccc(S(=O)(=O)c2nc(-c3ccco3)oc2SCC(=O)Nc2ccc(F)cc2)cc1	-30.5% (inactive)	–
Brc1cc(/C=N/n2cnnc2)oc1Br	-8.99% (inactive)	–
O=C(C1COc2ccccc2O1)N(Cc1cccnc1)c1nc2c(F)cc(F)cc2s1 (stereo not drawn)	-3.03% (inactive)	–
COc1ccc(NC(=O)COc2ccc(C(=O)OCC(=O)N(C)C3CCS(=O)(=O)C3)cc2OC)cc1 (stereo not drawn)	-3.82% (inactive)	–
CCSc1nnc2c(n1)OC(c1ccc(OCC(=O)O)cc1)Nc1ccccc1-2 (stereo not drawn)	1.91% (inactive)	–
CCN1CCN(C(=O)C2CCCN(S(=O)(=O)c3ccc(OC)c(OC)c3)C2)CC1 (stereo not drawn)	3.29% (inactive)	–
CC(=O)Nc1ccc(S(=O)(=O)N2CCSCC2)cc1	5.01% (inactive)	–
O=C1[C@@H]2C(Cc3ccc(O)cc3)NC3(C(=O)Nc4ccc(F)cc43)[C@@H]2C(=O)N1c1ccc(F)cc1 (stereo partly drawn)	-9.3% (inactive)	–
Brc1ccc(C2=CC(c3ccco3)n3ncnc3N2)cc1 (stereo not drawn)	–	17.8 µM (active)
COc1ccc(-c2cn3nc(N4CCC(C(=O)Nc5cccc(C)c5C)CC4)sc3n2)cc1	1.06% (inactive)	–
Cc1ccc(S(=O)(=O)NCCC(=O)Nc2ccc(C)c(Cl)c2)cc1C	4.29% (inactive)	–
Cc1ccc(C(=O)C(=S)N2CCOCC2)cc1	-13.4% (inactive)	–
O=C(NCCc1ccc(Cl)cc1)c1ccc2nc(CCc3ccccc3)oc2c1	11.9% (inactive)	–
Cc1ccc(-c2nn(-c3ccccc3)cc2/C=C2\SC(=S)N(CCCCCC(=O)O)C2=O)o1	–	12.6 µM (active)
COc1cccc(NC(C)=[N+](C)CCNS(=O)(=O)c2ccc(Cl)cc2)c1	–	31.6 µM (active)
COC(=O)NNC1=CC(=O)CC(C)(C)C1	-7.66% (inactive)	–
Cc1noc(/C=C/N(C)C)c1S(=O)(=O)N1CCCC(C(=O)Nc2cccc(F)c2)C1 (stereo not drawn)	1.27% (inactive)	–
CCc1cccc(-n2nnc(-c3nsc(NC(=O)c4ccc(C)cc4)n3)c2C)c1	5.78% (inactive)	–
COc1cc(OC)c(C(=O)OCC(=O)N2CC(=O)Nc3ccccc32)cc1OC	-5.22% (inactive)	–
COc1ccc(Br)cc1C1CC(=O)Nc2c1c(C)nn2-c1nc(C)cc(C)n1 (stereo not drawn)	-0.653% (inactive)	–
O=C(CCSCc1ccccc1F)N1CCN(c2ccc(Cl)cc2)CC1	1.71% (inactive)	–

Compound	activity change, negative = inhibition	Potency
CN(CCOc1ccccc1)C(=O)c1cc(COc2c(F)cccc2F)on1	-0.798% (inactive)	–
Cc1ccc(N2CC(NC(=O)Cc3cccs3)CC2=O)cc1 (stereo not drawn)	-1.46% (inactive)	–
CCOc1ccc(-n2c(SCC(N)=O)nnc2-c2ccco2)cc1	-34% (inactive)	–
Cc1ccc(NNC(=O)C2CCC2)cc1C	–	56.2 µM (active)
COc1cc(Nc2nc(-c3ccc(OC)c(OC)c3)nc3ccccc23)cc(OC)c1	0.492% (inactive)	–
CC(C)CNC(=O)COC(=O)/C=C/c1ccco1	-30.1% (inactive)	–
CCCc1nn2c(=O)cc(COC(=O)c3ccc(NC(=O)COc4ccc(F)cc4)cc3)nc2s1	2.97% (inactive)	–
CCOC(=O)N1CCN(CC(=O)c2ccc3c(c2)CCN3)CC1	0.36% (inactive)	–
CCOC(=O)c1cc(NC(=O)c2ccc(F)cc2)c(=O)n2c1oc1ccccc12	5.08% (inactive)	–
CNC(=S)N/N=C/c1ccc(OCc2ccccc2)c(Br)c1	-6.28% (inactive)	–
O=C(CSC1CC(=O)N(CCc2ccccc2)C1=O)Nc1ccc(Cl)cc1 (stereo not drawn)	-3.43% (inactive)	–
COc1cc(/C=N/O)cc(Br)c1OS(=O)(=O)c1ccc(C)cc1	12.5% (inactive)	–
Oc1ccc(CNc2ccccc2O)cc1	–	20 µM (active)
CCN(CC)c1ccc(C2C(C(N)=O)=C(C)Nc3nc(SCc4ccccc4)nn32)cc1 (stereo not drawn)	2.58% (inactive)	–
CCCCN(CC)C(=O)c1c[nH]c2ccc(S(=O)(=O)Nc3cccc(OC)c3)cc2c1=O	3.28% (inactive)	–
Cc1ccc(C(=O)OC2=CC(=O)CC(C)(C)C2)cc1	–	44.7 µM (active)
CC(C)CCN1CCN(C/C=C/c2ccco2)CC1CCO (stereo not drawn)	–	25.1 µM (active)
CCCC(NC(=O)c1ccco1)c1nc2ccccc2[nH]1 (stereo not drawn)	0.492% (inactive)	–
Cc1cccc(NC(=O)CSc2ncc(-c3ccccc3)[nH]2)c1C	7.09% (inactive)	–
O=C(NCC12CC3CC(CC(C3)C1)C2)c1cc2nc(-c3ccccc3)cc(C(F)(F)F)n2n1	2.05% (inactive)	–
CCc1nnc(SCc2nc(-c3cccc(C)c3)oc2C)c2cc3sc(C)cc3n12	20.7% (inactive)	–
COc1ccc(NC(=O)CSc2nnc(-c3nnn(-c4ccc(F)cc4)c3C)o2)cc1	0.551% (inactive)	–
Cc1ccc(C(=O)Nc2cc3c(cc2N2CCCC2)n(C)c(=O)c(=O)n3C)cc1	-11.3% (inactive)	–

Compound	activity change, negative = inhibition	Potency
Cc1oc2ccc(O)c(CN3CCCCC3)c2c1C(=O)Nc1cccc(C(F)(F)F)c1	9.2% (inactive)	–
COc1ccc(C2NC(=O)N(C)C3=C2C(=O)N(c2ccc(C(=O)O)cc2)C3)cc1 (stereo not drawn)	9.85% (inactive)	–
O=C(CNC(=O)c1ccccc1)NCC(=O)OCC(=O)c1ccccc1	14.6% (inactive)	–
CCC(c1nnnn1Cc1ccco1)N(CCc1ccccc1)Cc1cc2cccc(C)c2[nH]c1=O (stereo not drawn)	–	22.4 µM (active)
Cc1ccc(C(=O)N/C(=C\c2ccco2)C(=O)NC2CCS(=O)(=O)C2)cc1 (stereo not drawn)	–	31.6 µM (active)
CCn1c(SCC(=O)Nc2nccs2)nnc1-c1ccco1	-7.64% (inactive)	–
CCCC[C@]12Cc3cc(OC)c(OC)cc3C(O1)C1=C(CC3(CCCCC3)OC1=O)O2	–	11.2 µM (active)
CSc1ncccc1C(=O)Nc1ccc(C)cn1	3.44% (inactive)	–
Cc1nn(C)c(C)c1CN(C(=O)CCc1nnc(Cc2c[nH]c3ccccc23)o1)C(C)C	–	35.5 µM (active)
O=C(O)c1ccc(NC(=O)c2ccc(COc3ccc(Cl)cc3)o2)cc1	-20% (inactive)	–
Cc1ccc(CN2COc3cc(C)c4c(oc(=O)c5ccccc54)c3C2)cc1	-6.11% (inactive)	–
O=C(C1CCC(Cn2c(=O)c3sccc3n(Cc3ccccc3F)c2=O)CC1)N1CCCCC1 (stereo not drawn)	19% (inactive)	–
COc1ccc(C2C(=O)N(C3CCCCCC3)CC(=O)N2CCc2ccc(Cl)cc2)cc1OC (stereo not drawn)	8.56% (inactive)	–
NC(=O)C1=C[C@H](c2csc3ccccc23)C[C@H](OCc2ccc(CO)cc2)O1	-2.62% (inactive)	–
COc1ccc(N2C(=O)CC(N3CCC(C(N)=O)CC3)C2=O)cc1 (stereo not drawn)	–	14.1 µM (active)
CC(=O)N1CCCc2ccc(NS(=O)(=O)c3ccc(F)cc3F)cc21	-1.51% (inactive)	–
COc1ccc(-c2cc(NCc3ccc(F)cc3)n3cnnc3n2)cc1	-4.05% (inactive)	–
COC(=O)c1scc(-c2ccc(C)cc2)c1S(=O)(=O)Nc1cc(Cl)c(OC)cc1OC	2.52% (inactive)	–
CCN1C(=O)[C@@H]2[C@@H](c3ccc(-c4ccc(OC)cc4)c(OC)c3)N3CCC[C@@]3(C(=O)OC)[C@@H]2C1=O	2.71% (inactive)	–
COc1ccccc1CNC(=O)CCCn1c(=O)c2ccccc2n(CC(=O)Nc2ccc(C)cc2Cl)c1=O	6.54% (inactive)	–
Cc1ccc(SCC(=O)Nc2ccc3oc(-c4ccccc4F)nc3c2)cc1	-9.68% (inactive)	–
O=C(/C=C/c1ccccc1)Nc1cc(-c2nc3cc(Cl)ccc3o2)ccc1Cl	-1.37% (inactive)	–
